In PubChem BioAssay AID624330 (Southern Research Specialized Biocontainment Screening …, 2012) one finds inhibition data, which are given here for 60 compounds.

In all, about 340,000 compounds went through this assay and about 2,100 (0.62%) were called active. Only a sample is shown. Results with a measured potency or affinity are listed apart. A number with no mark means an inactive call.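 Rule for the calls: active = first-screen hits whose inhibition reached a set limit at any dose in the follow-up dose series; inconclusive = inhibition above the set first-screen limit but never retested; inactive = the rest.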

The inhibition is the relative decrease from the control value, in per cent.

This test deals with Rac GTPase-activating protein 1 (Homo sapiens) (UniProt Q9H0H5). Nature of the test: blockers of MgcRacGAP-driven Rac1 GTP hydrolysis – biochemical, ADP Hunter fluorescence, primary and confirmatory, confirmation (AID 624330).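 Note: fluorescence reports GDP produced by GAP-driven GTP hydrolysis.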 The settings on record: MgcRacGAP-stimulated Rac1 GTP hydrolysis, at 30 µM, hits give high values, GST-tagged Rac1 F28L mutant substrate.
Sequence of Rac GTPase-activating protein 1 (Homo sapiens) (Q9H0H5 whole entry, looked up): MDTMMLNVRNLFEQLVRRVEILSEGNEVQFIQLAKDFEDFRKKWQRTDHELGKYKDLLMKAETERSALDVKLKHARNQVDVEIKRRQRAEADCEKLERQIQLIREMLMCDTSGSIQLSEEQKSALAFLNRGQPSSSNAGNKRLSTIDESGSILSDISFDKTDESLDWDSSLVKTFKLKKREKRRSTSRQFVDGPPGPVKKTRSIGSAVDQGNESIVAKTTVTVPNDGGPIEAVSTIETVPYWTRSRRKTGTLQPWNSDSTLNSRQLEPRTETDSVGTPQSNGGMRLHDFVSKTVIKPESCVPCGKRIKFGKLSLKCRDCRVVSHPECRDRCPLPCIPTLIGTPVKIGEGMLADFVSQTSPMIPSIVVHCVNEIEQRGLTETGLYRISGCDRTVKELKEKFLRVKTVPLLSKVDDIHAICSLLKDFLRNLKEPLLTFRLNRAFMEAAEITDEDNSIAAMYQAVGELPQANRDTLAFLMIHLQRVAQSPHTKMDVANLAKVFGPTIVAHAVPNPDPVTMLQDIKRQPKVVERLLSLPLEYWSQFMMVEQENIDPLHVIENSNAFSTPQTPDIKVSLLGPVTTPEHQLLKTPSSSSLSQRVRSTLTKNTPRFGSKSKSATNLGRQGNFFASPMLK
As to `c1cn(CCCNc2ncnc3nc[nH]c23)cn1`, the inhibition was 8.22%.
The figure for `CCCNC(=O)CNC(=S)N(Cc1ccccc1F)C1CCCCC1` is 8.76%; for `CCCN(CC(=O)Nc1ccc(F)c(F)c1F)C(=O)Cn1c(=O)cnc2ccccc21` it is 5.6%; for `O=C(OCC(=O)N1CCc2ccccc2C1)c1c(F)cccc1Cl` it is 4.76%.
As to `O=C1CN(C(=O)COC(=O)c2ccc(N3CCCCCC3)c([N+](=O)[O-])c2)c2ccccc2N1`, the inhibition was 13.5%.
To `COc1ccc(NC(=O)CN(C)C(=O)Cn2c(=O)oc3ccccc32)cc1` belongs 3.28%.
To `COc1cc(/C=C2/C(=O)CNC2=O)ccc1O` belongs 28.6%; to `COc1ccc(/C=C2\CN(Cc3ccccc3)C/C(=C\c3ccc(OC)c(O)c3)C2=O)cc1O`, 7.6%; to `CCOc1cc(/C=C2/C(=O)ON=C2C)ccc1O`, 21.6%.
The figure for `CCOc1cc(/C=C2\CCn3c2nc2cc(Cl)ccc2c3=O)ccc1O` is 15.1%; for `CCN1C/C(=C/c2ccc(OC)c(O)c2)C(=O)/C(=C/c2ccc(OC)c(O)c2)C1` it is 8.1%.
As to `CCOc1cc(/C=C2\CCCC(C(=O)C(F)(F)F)=C2O)ccc1O`, the inhibition is 25.9%.
`COc1cc(/C=C2/CC/C(=C/c3ccc(O)c(OC)c3)C2=O)ccc1O`: the inhibition is 22%.
On to `COc1ccc(/C=C2\CC/C(=C\c3ccc(OC)c(OC)c3)C2=O)cc1OC`, for which the inhibition was 4.49%.
With `O=C(CSc1nnc(NC(=O)c2ccccc2F)s1)NC1CC1`, the inhibition is 2.69%.
For the compound `NNC(=O)c1ncoc1-c1ccc(Cl)cc1`, the inhibition is 5.93%.
To `C=CCN1CC2CC3(COc4cc(C)cc(C)c4)C=CC2(O3)C1=O` (stereo not given) belongs 14.1%; to `Cc1ccc(C(=O)OCC(=O)Nc2ccc(F)c(Cl)c2)o1`, 5.92%.
Consider `COc1ccc(CNC(=O)C[C@H]2C[C@H](C(=O)N3CCOCC3)[C@@]3(C)c4[nH]c5cc(-c6ccco6)ccc5c4CCN3C2=O)cc1OC`, for which the inhibition was 15.1%.
Consider `O=C(C=Cc1ccccn1)c1ccccc1`, for which the inhibition was 3.53%.
`CCO[C@@H]1OC(C(=O)N2CCOCC2)=C[C@H](c2ccc(Br)cc2)[C@H]1CCCO`: the inhibition was 9.4%.
To `CC(C)CCNC(=O)C(c1ccncc1)N(C(=O)Cn1nnc(-c2ccc(F)cc2)n1)c1ccccc1F` (stereo not given) belongs 2.28%; to `CSc1ccccc1NC(=O)CSc1n[nH]c(C)c1[N+](=O)[O-]`, 8.49%.
As to `Nc1nonc1-n1nnc(C(=O)N/N=C/c2ccc(OCc3ccccc3F)cc2)c1CN1CCCCC1`, the inhibition is -2.32%.
In the case of `COc1cc(/C=C2/C(=O)N(C)C(=S)N2C)ccc1OCc1cccc(F)c1`, the inhibition is 8.12%.
The figure for `CN1C(=O)/C(=C/c2ccc(O)c([N+](=O)[O-])c2)N(C)C1=S` is 12.6%; for `CCc1cc(=O)oc2c(C)c(OCC(=O)NCCCn3ccnc3)ccc12` it is 5.6%.
Take `O=C(C[C@@H]1C[C@@H]2c3cc(NS(=O)(=O)c4ccc(F)cc4)ccc3O[C@@H]2[C@@H](CO)O1)NC1CCCCC1`: the inhibition was 7.42%.
In the case of `O=C(NCc1cccs1)c1nc2ncccn2n1`, the inhibition was 10.9%.
For the compound `CSc1cccc(NC(=S)N(CCC(C)C)C2CCN(C(C)C)CC2)c1`, the inhibition was 1.15%.
To `COc1ccccc1-c1ccc(Nc2ccc(C(=O)N3CCOCC3)cc2)nn1` belongs 2.87%; to `CC(=O)c1ccc(Nc2ccc(-c3ccccc3C)nn2)cc1`, 2.32%; to `O=C(NCc1ccncc1)C(=O)N/N=C/c1cccnc1`, -4.63%.
Regarding `O=P(Cc1ccccc1O)(c1ccccc1)c1ccccc1`, the inhibition was 3.4%.
`Cc1ccc(O)c(CN(C)Cc2cc(C)ccc2O)c1`: the inhibition was -9.02%.
`COc1ccc(S(=O)(=O)NC(C)C(=O)Nc2cccc(C(C)=O)c2)cc1` (stereo not given): the inhibition is 8.82%.
The figure for `CCc1cc2c(=O)c(-c3nc4ccccc4n3C)c(C)oc2c(CN(CC)CC)c1O` is 8.27%; for `CCN(CC)CCn1c2ccccc2c2nc3ccccc3nc21` it is 11.3%; for `O=C(c1cccnc1)N1CCN(S(=O)(=O)c2ccc(S(=O)(=O)N3CCCC3)cc2)CC1` it is 2.14%.
With `CCc1ccc(N(CC(=O)Nc2ccc(OC)cc2OC)S(C)(=O)=O)cc1`, the inhibition was 6.83%.
To `Cc1cc(N2C(=O)C3C4CCC(C4)C3C2=O)no1` (stereo not given) belongs -3.98%; to `O=C(CCCc1cccs1)N1CCN(S(=O)(=O)c2ccccc2Br)CC1`, 8.03%.
To `CC(=O)NC(NC(=S)Nc1ccc(N=Nc2ccccc2)cc1)C(Cl)(Cl)Cl` (stereo not given) belongs 7.33%; to `COC(=O)C1CC(=O)N(c2ccc(C)cc2)C1` (stereo not given), 1.9%; to `COC(=O)c1ccc(OC(=O)C2CC(=O)N(c3cccc(C)c3)C2)cc1` (stereo not given), -2.41%.
The figure for `COc1ccc(N2CC(C(=O)OCC(=O)c3ccc(C)cc3)CC2=O)cc1` (stereo not given) is -1.09%; for `COc1cccc(N2CC(NC(=O)c3ccc4ccccc4c3)CC2=O)c1` (stereo not given) it is 6.5%; for `O=C(COC(=O)c1ccccc1Cl)NCc1ccco1` it is 6.58%.
With `CC(C)=CCN1CCN(CCCn2cccn2)CC1CCO` (stereo not given), the inhibition is 0.56%.
To `CC(=O)Nc1ccc(S(=O)(=O)Nc2nccc(/C=C/c3ccc(Cl)cc3)n2)cc1` belongs -0.65%; to `COCC1CCN(C(=O)c2cc(COc3ccc(OC)cc3Cl)on2)C1` (stereo not given), 10.9%.
In the case of `COC(=O)C1(Cc2ccc(O)cc2)OC(=O)C(O)=C1c1ccc(O)cc1` (stereo not given), the inhibition was 16.3%.
As for `Cc1ccc(S(=O)(=O)c2ccc(C)cc2)cc1`, the inhibition is 5.53%.
Regarding `CC(=O)Nc1ccc(S(=O)(=O)c2ccc(C)cc2)cc1`, the inhibition is 10.7%.
In the case of `COc1cc(C(=O)NCCC(=O)N2CCC3(CC2)NCCc2[nH]cnc23)cc(OC)c1OC`, the inhibition was 1.24%.
The figure for `CCC1CCCCN1C(=S)NC(=O)c1ccc(F)c(S(=O)(=O)N2CCOCC2)c1` (stereo not given) is 0.38%.
For `O=C(Cc1cscn1)c1ccc(O)cc1O`, the inhibition is 0.47%.
For the compound `Oc1ccc(/C(Cc2ccccn2)=N\Nc2ccccc2)c(O)c1`, the inhibition was 13.1%.
With `Cc1nc(CC(=O)c2ccc(O)cc2O)cs1`, the inhibition was -0.73%.
To `Cc1nc(C/C(=N\Nc2ccccc2)c2ccc(O)cc2O)cs1` belongs 10.9%.
